# Source: publication PMC11062922 (Nature Chemical Biology, 2023)
# Where two headings read alike, the source gives them in different places.
# How the values were obtained:
# Set-up in all cases: species or system human, MV4-11 + K-562 + COLO205 + SK-N-BE2 + OVCAR-8
# [1] = system: ADRBK1; settings: read-out: apparent Kd, n = 1
# [2] = system: CDK10; settings: read-out: apparent Kd; compound concentrations: 100 nM and 1000 nM (sheet 'Samples'), CATDS: 0.80077145880212897; n = 1
# [3] = system: PRKAA2; settings: read-out: apparent Kd; compound concentrations: 100 nM and 1000 nM (sheet 'Samples'), CATDS: 0.26734267999924899; n = 1
# [4] = system: AKT2; settings: read-out: apparent Kd, n = 1
# [5] = system: CDK4; settings: read-out: apparent Kd; compound concentrations: 100 nM and 1000 nM (sheet 'Samples'), CATDS: 0.36803542167658398; n = 1
# [6] = system: CDK6; settings: read-out: apparent Kd, n = 1
# [7] = system: PIP4K2C; settings: read-out: apparent Kd; compound concentrations:100 nM and 1000 nM (sheet 'Samples'); n = 1
# [8] = system: RIOK2; settings: read-out: apparent Kd, n = 1
# [9] = system: AKT1; settings: read-out: apparent Kd, compound concentrations: 100 nM and 1000 nM (sheet 'Samples'), n = 1
# [10] = system: MAP2K1; settings: read-out: apparent Kd, compound concentrations: 100 nM and 1000 nM (sheet 'Samples'), n = 1
# [11] = system: MAP2K2; settings: read-out: apparent Kd, compound concentrations: 100 nM and 1000 nM (sheet 'Samples'), n = 1
# [12] = system: NNT; settings: read-out: apparent Kd, compound concentrations: 100 nM and 1000 nM (sheet 'Samples'), n = 1
# [13] = system: NQO1; settings: read-out: apparent Kd, compound concentrations: 100 nM and 1000 nM (sheet 'Samples'), n = 1
# [14] = system: CAMK4; settings: read-out: apparent Kd; compound concentrations: 100 nM and 1000 nM (sheet 'Samples'), CATDS: 3.6966464107036197E-2; n = 1
# [15] = system: CSNK1A1; settings: read-out: apparent Kd; compound concentrations: 100 nM and 1000 nM (sheet 'Samples'), CATDS: 3.77728763052241E-2; n = 1
# [16] = system: EPHA7; settings: read-out: apparent Kd; compound concentrations: 100 nM and 1000 nM (sheet 'Samples'), CATDS: 3.8645316072732999E-2; n = 1
# [17] = system: ILK; settings: read-out: apparent Kd; compound concentrations: 100 nM and 1000 nM (sheet 'Samples'), CATDS: 0.14244785973502599; n = 1
# [18] = system: MAP2K4; settings: read-out: apparent Kd; compound concentrations: 100 nM and 1000 nM (sheet 'Samples'), CATDS: 0.186744219541462; n = 1
# [19] = system: MCM5; settings: read-out: apparent Kd; compound concentrations: 100 nM and 1000 nM (sheet 'Samples'), CATDS: 3.88707631057994E-2; n = 1
# [20] = system: MYLK3; settings: read-out: apparent Kd; compound concentrations: 100 nM and 1000 nM (sheet 'Samples'), CATDS: 3.9755051907905598E-2; n = 1
# [21] = system: PRKCI; settings: read-out: apparent Kd; compound concentrations: 100 nM and 1000 nM (sheet 'Samples'), CATDS: 3.7397105483333901E-2; n = 1
# [22] = system: PYGL; settings: read-out: apparent Kd; compound concentrations: 100 nM and 1000 nM (sheet 'Samples'), CATDS: 3.7417156320033999E-2; n = 1
# [23] = system: STK11; settings: read-out: apparent Kd; compound concentrations: 100 nM and 1000 nM (sheet 'Samples'), CATDS: 4.1841672980442002E-2; n = 1
# [24] = system: STK26; settings: read-out: apparent Kd; compound concentrations: 100 nM and 1000 nM (sheet 'Samples'), CATDS: 3.6848584126752397E-2; n = 1
# [25] = system: TP53RK; settings: read-out: apparent Kd; compound concentrations: 100 nM and 1000 nM (sheet 'Samples'), CATDS: 4.1477973818590801E-2; n = 1
# [26] = system: VDAC3; settings: read-out: apparent Kd; compound concentrations: 100 nM and 1000 nM (sheet 'Samples'), CATDS: 3.7908226064931903E-2; n = 1
# [27] = compound concentrations:100 nM and 1000 nM (sheet 'Samples')
compound,measurement,setting,value
COc1cc(Nc2ncc3c(C)nc(-c4cccc(C(F)(F)F)c4)n3n2)cc(OC)c1OC [GW837331X],potency estimated from few doses,"[1]; compound concentrations: 100 nM and 1000 nM (sheet 'Samples'), CATDS: 1",2.01 µM
CS(=O)(=O)Nc1ccc(-c2ccc3c(NC(=O)C4CC4)n[nH]c3c2)cc1 [SB-742865],potency estimated from few doses,"[1]; compound concentrations: 100 nM and 1000 nM (sheet 'Samples'), CATDS: 0.24933386454831599",1.84 µM
same,potency estimated from few doses,[2],0.107 µM
same,potency estimated from few doses,[3],1.44 µM
CC(=O)c1c(C)c2cnc(Nc3ccc(N4CCNCC4)cn3)nc2n(C2CCCC2)c1=O [PFE-PKIS_32],potency estimated from few doses,[1]; [27],1.17 µM
same,potency estimated from few doses,[4]; [27],1.96 µM
same,potency estimated from few doses,[5],0.118 µM
same,potency estimated from few doses,[6]; [27],0.0823 µM
same,potency estimated from few doses,[7],1.61 µM
same,potency estimated from few doses,[8]; [27],2.04 µM
Cn1cc(C2=C(c3ccc4ccccc4c3)C(=O)NC2=O)c2ccccc21 [RO0317254-000],potency estimated from few doses,"[1]; compound concentrations: 100 nM and 1000 nM (sheet 'Samples'), CATDS: 0.11613570195442",2.34 µM
same,potency estimated from few doses,[9]; CATDS: 0.12373221048930499,2.05 µM
same,potency estimated from few doses,"[4]; compound concentrations: 100 nM and 1000 nM (sheet 'Samples'), CATDS: 0.121499008172246",2.13 µM
same,potency estimated from few doses,"[6]; compound concentrations: 100 nM and 1000 nM (sheet 'Samples'), CATDS: 0.120580307710246",2.16 µM
same,potency estimated from few doses,[10]; CATDS: 0.131345384217323,1.82 µM
same,potency estimated from few doses,[11]; CATDS: 0.121431246351448,2.13 µM
same,potency estimated from few doses,[12]; CATDS: 0.14240170913061401,1.57 µM
same,potency estimated from few doses,[13]; CATDS: 0.12637990091667001,1.96 µM
COc1cc2ncn(-c3cc(OCc4ccccc4C(F)(F)F)c(C(C)=O)s3)c2cc1OC [GSK1030059A],potency estimated from few doses,"[1]; compound concentrations: 100 nM and 1000 nM (sheet 'Samples'), CATDS: 0.14381840818805",0.132 µM
same,potency estimated from few doses,[9]; CATDS: 4.3697981842120898E-2,1.3 µM
same,potency estimated from few doses,"[4]; compound concentrations: 100 nM and 1000 nM (sheet 'Samples'), CATDS: 4.5438239597783502E-2",1.18 µM
same,potency estimated from few doses,[14],2.08 µM
same,potency estimated from few doses,[15],1.95 µM
same,potency estimated from few doses,[16],1.82 µM
same,potency estimated from few doses,[17],0.134 µM
same,potency estimated from few doses,[10]; CATDS: 0.14670729977766001,0.128 µM
same,potency estimated from few doses,[11]; CATDS: 4.5160118472274198E-2,1.19 µM
same,potency estimated from few doses,[18],0.0895 µM
same,potency estimated from few doses,[19],1.79 µM
same,potency estimated from few doses,[20],1.67 µM
same,potency estimated from few doses,[12]; CATDS: 5.0059398656859502E-2,0.933 µM
same,potency estimated from few doses,[13]; CATDS: 4.7880082762824801E-2,1.04 µM
same,potency estimated from few doses,[21],2.01 µM
same,potency estimated from few doses,[22],2 µM
same,potency estimated from few doses,"[8]; compound concentrations: 100 nM and 1000 nM (sheet 'Samples'), CATDS: 4.6117723123063198E-2",1.13 µM
same,potency estimated from few doses,[23],1.45 µM
same,potency estimated from few doses,[24],2.1 µM
same,potency estimated from few doses,[25],1.49 µM
same,potency estimated from few doses,[26],1.93 µM
